{
  "source": "the supplement of paper PMC3342239",
  "note": "Counter-ions that a name gives are not always drawn.",
  "data": [
    {"system": "Saccharomyces cerevisiae", "experiment": "fraction of cells in G1 phase (DNA content, flow cytometry); higher = more cells with unreplicated DNA (G1 delay)", "conditions": "temperature: 30 C; YPD; JTY2953 pdr5 snq2 (sensitized); drug added to: cultures diluted from stationary phase; 6-7 h", "procedure,_shortened": "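Yeast (S. cerevisiae) in YPD at 30°C was treated with library drugs, and cells were then fixed in ethanol, stained with SYTOX Green and counted by flow cytometry over 10,000 events. Sensitized JTY2953 diluted 1∶200 from an overnight culture got a final 20 µg/ml and was fixed 6–7 h later; other runs dosed dividing JTY2953 (fixed at 6 h) or BY4741 (fixed at 4.33 h). G1 fraction means the Dean-Jett-Fox G1 peak area relative to the G1 and G2/M areas together.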", "values": [
      {"smiles": "NNC(=O)c1ccncc1", "note": "[Isoniazid] (145.834 µM)", "fraction of cells in G1 phase": 0.518},
      {"smiles": "Cn1ccnc1S", "note": "[Methimazole] (175.178 µM)", "fraction of cells in G1 phase": 0.473},
      {"smiles": "Cc1ccc(NC(=O)c2ccc(CN3CCN(C)CC3)cc2)cc1Nc1nccc(-c2cccnc2)n1", "note": "[Imatinib] (40.5173 µM)", "fraction of cells in G1 phase": 0.52},
      {"smiles": "CO[C@H]1/C=C/O[C@@]2(C)Oc3c(C)c(O)c4c(O)c(cc(O)c4c3C2=O)NC(=O)/C(C)=C\\C=C\\[C@H](C)[C@H](O)[C@@H](C)[C@@H](O)[C@@H](C)[C@H](OC(C)=O)[C@@H]1C", "note": "[Rifamycin sv] (28.7035 µM)", "fraction of cells in G1 phase": 0.477},
      {"smiles": "CCCCC[C@H](O)/C=C/[C@H]1[C@H](O)CC(=O)[C@@H]1C/C=C\\CCCC(=O)O", "note": "[Dinoprostone] (56.7416 µM)", "fraction of cells in G1 phase": 0.487},
      {"smiles": "CN(C)CCCC1(c2ccc(F)cc2)OCc2cc(C#N)ccc21", "note": "(configuration not stated) [Citalopram] (61.652 µM)", "fraction of cells in G1 phase": 0.454},
      {"smiles": "Nc1ccn([C@H]2CC[C@@H](CO)O2)c(=O)n1", "note": "[2',3' - dideoxycytidine] (94.687 µM)", "fraction of cells in G1 phase": 0.474},
      {"smiles": "CCn1cc(C(=O)O)c(=O)c2cc(F)c(N3CCNCC3)nc21", "note": "[Enoxacin] (62.4364 µM)", "fraction of cells in G1 phase": 0.512},
      {"smiles": "Cc1cccc(Nc2ccccc2C(=O)O)c1C", "note": "[Mefenamic acid] (82.887 µM)", "fraction of cells in G1 phase": 0.464},
      {"smiles": "Nc1ccc(C(=O)O)c(O)c1", "note": "[4-aminosalicylic acid] (130.601 µM)", "fraction of cells in G1 phase": 0.481},
      {"smiles": "N.N.O=C([O-])C[O-].[Pt+2]", "note": "[Nedaplatin] (65.9657 µM)", "fraction of cells in G1 phase": 0.545},
      {"smiles": "CN[C@@H]1[C@@H](O[C@H]2O[C@H](CO)[C@@H](N)[C@H](O)[C@H]2O)OC2C[C@@H](N)[C@@H](O[C@H]3[C@H](O)[C@@H](O)[C@H](N)C[C@@H]3N)OC2[C@@H]1O", "note": "(some centres not stated) [Apramycin] (37.0653 µM)", "fraction of cells in G1 phase": 0.449},
      {"smiles": "CN(C)CCCSc1ccccc1NC(=O)/C=C/c1ccccc1", "note": "[Cinanserin] (58.7387 µM)", "fraction of cells in G1 phase": 0.456},
      {"smiles": "CCCNCC(O)COc1ccccc1C(=O)CCc1ccccc1", "note": "(configuration not stated) [Propafenone] (58.5652 µM)", "fraction of cells in G1 phase": 0.489},
      {"smiles": "CN/C(=N\\CCSCc1nc[nH]c1C)NC#N", "note": "[Cimetidine] (79.2571 µM)", "fraction of cells in G1 phase": 0.5},
      {"smiles": "COc1ccc(C(=O)NCc2cccnc2)cc1C(=O)NCc1cccnc1", "note": "[Picotamide] (53.1323 µM)", "fraction of cells in G1 phase": 0.459},
      {"smiles": "C[C@]12CC[C@@H]3c4ccc(O)cc4CC[C@H]3[C@@H]1CC[C@@H]2O", "note": "[Estradiol] (73.4239 µM)", "fraction of cells in G1 phase": 0.58},
      {"smiles": "C[C@@H]1C(=O)O[C@H]2C[C@@]34[C@H]5C[C@@H](C(C)(C)C)[C@]36[C@@H](OC(=O)[C@@H]6O)O[C@@]4(C(=O)O5)[C@]21O", "note": "[Ginkgolide a] (48.9705 µM)", "fraction of cells in G1 phase": 0.512},
      {"smiles": "CCOC(=O)OC(C)OC1=C(C(=O)Nc2ccccn2)N(C)S(=O)(=O)c2ccccc21", "note": "(configuration not stated) [Ampiroxicam] (44.6957 µM)", "fraction of cells in G1 phase": 0.5},
      {"smiles": "C[C@@H]1C[C@H]2[C@@H]3CCC4=CC(=O)C=C[C@]4(C)[C@@]3(F)[C@@H](O)C[C@]2(C)[C@@]1(O)C(=O)CO", "note": "[Dexamethasone] (50.9591 µM)", "fraction of cells in G1 phase": 0.504},
      {"smiles": "COc1cc(C)c(/C=C/C(C)=C/C=C/C(C)=C/C(=O)O)c(C)c1C", "note": "[Acitretin] (61.2745 µM)", "fraction of cells in G1 phase": 0.563},
      {"smiles": "NC(=O)N1c2ccccc2C=Cc2ccccc21", "note": "[Carbamazepine] (84.6469 µM)", "fraction of cells in G1 phase": 0.483},
      {"smiles": "CC1(C)S[C@@H]2[C@H](NC(=O)COc3ccccc3)C(=O)N2[C@H]1C(=O)O", "note": "[Pencillin v potassium] (57.2429 µM)", "fraction of cells in G1 phase": 0.461},
      {"smiles": "CC(C)[N+]1(C)[C@@H]2CC[C@H]1CC(OC(=O)C(CO)c1ccccc1)C2", "note": "(some centres not stated) [Ipratropium Br] (60.1563 µM)", "fraction of cells in G1 phase": 0.508},
      {"smiles": "Cc1ccc(S(=O)(=O)NC(=O)NN2CCCCCC2)cc1", "note": "[Tolazamide] (64.2249 µM)", "fraction of cells in G1 phase": 0.516},
      {"smiles": "CO[C@H]1C[C@H](O[C@H]2[C@H](C)[C@@H](O[C@@H]3O[C@H](C)C[C@H](N(C)C)[C@H]3OC(C)=O)[C@@H](C)C[C@@]3(CO3)C(=O)[C@H](C)[C@@H](OC(C)=O)[C@@H](C)[C@@H](C)OC(=O)[C@@H]2C)O[C@@H](C)[C@@H]1OC(C)=O", "note": "[Troleandomycin] (24.5704 µM)", "fraction of cells in G1 phase": 0.489},
      {"smiles": "CN[C@@H]1[C@H](O[C@H]2[C@H](O[C@H]3[C@H](O)[C@@H](O)[C@H](N=C(N)N)[C@@H](O)[C@@H]3N=C(N)N)O[C@@H](C)[C@]2(O)C=O)O[C@@H](CO)[C@H](O)[C@H]1O", "note": "[Streptomycin sulfate] (34.3888 µM)", "fraction of cells in G1 phase": 0.478}
    ]}
  ]
}
